# Compound activity as filed in PubChem.
# The list is not random: actives were taken first. Their share in the collection is about 3.5%.
# FBW7 act – FBW7 E3 ligase activators, primary screen, biochemical, AlphaScreen, human; F-box/WD repeat-containing protein 7 (Homo sapiens), Q969H0; AlphaScreen FBW7–phospho-cyclin E peptide binding, activator screen; normalized activity (activation), % at 26.1 µM; actives 0.13% (n = 650,000); AID 1259310, 2017; in the data active = normalized activity above about 1.9%;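 note: purified mutant Fbw7 with reduced substrate affinity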
# Target sequence (Q969H0 whole entry, looked up): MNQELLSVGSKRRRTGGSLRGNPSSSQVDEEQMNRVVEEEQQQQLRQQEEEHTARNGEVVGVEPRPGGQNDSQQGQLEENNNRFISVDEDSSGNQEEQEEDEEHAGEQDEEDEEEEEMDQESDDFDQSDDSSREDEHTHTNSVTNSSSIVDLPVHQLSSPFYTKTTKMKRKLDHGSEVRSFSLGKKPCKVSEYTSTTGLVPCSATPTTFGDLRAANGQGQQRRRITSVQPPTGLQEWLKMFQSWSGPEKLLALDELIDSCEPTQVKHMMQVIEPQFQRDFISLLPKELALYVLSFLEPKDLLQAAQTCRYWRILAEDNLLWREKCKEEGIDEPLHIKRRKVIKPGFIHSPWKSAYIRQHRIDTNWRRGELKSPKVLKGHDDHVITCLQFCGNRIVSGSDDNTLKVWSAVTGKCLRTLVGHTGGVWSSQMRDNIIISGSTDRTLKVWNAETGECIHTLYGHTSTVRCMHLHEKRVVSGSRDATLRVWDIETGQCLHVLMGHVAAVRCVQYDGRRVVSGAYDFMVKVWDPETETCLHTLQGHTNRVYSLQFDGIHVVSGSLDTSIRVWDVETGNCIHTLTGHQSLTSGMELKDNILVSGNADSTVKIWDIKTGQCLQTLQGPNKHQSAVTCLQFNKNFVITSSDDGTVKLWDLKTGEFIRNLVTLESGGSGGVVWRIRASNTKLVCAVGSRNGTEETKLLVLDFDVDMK
# MITF inh – MITF inhibitors, primary screen, biochemical, AlphaScreen, human. inhibition, % at 2.6 µM. actives 0.91% (n = 650,000). AlphaScreen MITF homodimerization, bead proximity signal; in the data active = inhibition above about 50%
# GPR151 activ – activators of human GPR151, primary screen, cell-based, PathHunter beta-arrestin, luminescence. G-protein coupled receptor 151 (Homo sapiens), Q8TDV0. actives 1% (n = 650,000). PathHunter beta-arrestin GPR151 cells. activation, % at 11.2 µM; in the data active = activation above about 4.9%
# TEAD-YAP block – TEAD-YAP interaction inhibition, primary screen, TEAD-YAP interaction inhibitor project, luminescence, HEK-TIYL cells. actives 1.4% (n = 640,000). TEAD-Gal4/YAP UAS-luciferase luminescence. inhibition, % at 9.12 µM; in the data active = inhibition above about 32%
# A number is an active result; - = inactive; . = not tested or not shown.
SMILES,FBW7 act,MITF inh,GPR151 activ,TEAD-YAP block
Oc1c(C(c2cccnc2)N2CCCCC2)ccc2cccnc12 (stereo not given),-,92.3,-,-
COC1(OC)N=C(N)C2(C#N)C(c3ccc(Cl)cc3)C12C#N (stereo not given),-,-,-,-
Cc1cccc(Cn2c(=O)n(CCCCC(=O)NCc3cccs3)c(=O)c3ccccc32)c1,-,-,-,-
C=CCNC(=O)/C(C#N)=C/c1c(Oc2ccccc2C)nc2ccccn2c1=O,-,-,-,32
CC(C)n1cnc2c(Nc3ccccc3)nc(Nc3cnccn3)nc21,-,-,-,-
Nc1ccc(-c2cnc3c(Nc4ccccc4)nccn23)cc1,-,-,-,53.2
Nc1nc(Nc2ccncn2)nc2c1ncn2-c1ccccc1,4.2,-,-,-
COc1ccc(NC(=O)N2CCC(CN3CCOCC3)CC2)c(OC)c1,-,-,-,-
CCOc1cc(/C=C2\C(=O)N(c3ccc([N+](=O)[O-])cc3)N=C2c2ccccc2)ccc1OC,-,-,-,-
O=C(CSc1nnc(-c2ccco2)c(-c2ccco2)n1)Nc1ccc(C(=O)O)cc1,-,73.5,-,-
O=C(COc1ncnc2ccccc12)N1CCCCC1,-,-,-,-
COc1ccc(OC)c(Nc2ncnc3c2cnn3-c2cccc(C)c2)c1,-,-,-,41.9
O=C(CCCSc1ccc(Cl)cc1)Nc1nc(-c2ccccn2)cs1,-,-,-,39.0
CCOc1ccc(Nc2nc(-c3c(C)nc4ccccn34)cs2)cc1,-,-,-,70.3
O=c1c2cc3c(cc2nc(SCc2cccc(F)c2)n1Cc1ccco1)OCO3,-,-,-,-
COc1cc(/C=N/NC(=O)CCC(=O)N/N=C/c2ccc(O)c(OC)c2)ccc1O,-,-,-,-
Oc1c(Cl)cc(CN2CCN(c3cccc(C(F)(F)F)c3)CC2)c2cccnc12,-,-,-,70
NC(=O)c1ccc(-c2nc(NCCN3CCOCC3)c3ncn(-c4ccccc4)c3n2)cc1,-,-,-,61
C=CCNCCOCCOc1ccc(C(C)(C)C)cc1C,-,-,-,-
CCOc1cc(C)nc(N2CCN(Cc3ccc4c(c3)OCO4)CC2)n1,-,-,-,-
Oc1cccc2ccc(/C=C/c3ccc4c(c3)OCO4)nc12,-,-,-,80
COc1ccc(C(=O)Nn2c(SCC(=O)NCc3ccco3)nc3ccccc3c2=O)cc1,-,-,-,75
COc1ccc2c(c1)CC(C(=O)Nc1ccc(-c3cn[nH]c3)cc1OCCO)CO2 (stereo not given),-,-,-,39
COc1ccc(CC(=O)Nc2ccc(N3CCC(NCc4cnn(C)c4)CC3)cc2)cc1,-,-,-,-
CCn1c(=O)c2cc(C(=O)NC3CCCC3)sc2c2ccccc21,-,-,-,-
SMILES,FBW7 act,MITF inh,GPR151 activ,TEAD-YAP block
O=C(Nc1cccc(O)c1)c1noc2c1CCc1ccccc1-2,-,-,-,87
Clc1ccccc1COc1ccccc1CNCC1CCCO1 (stereo not given),-,-,-,-
CC1CC(C)CN(C(=O)c2cccc(I)c2)C1 (stereo not given),-,-,-,-
Cc1ccc(/C(O)=C2\C(=O)C(=O)N(c3ccccn3)C2c2ccc(C(C)(C)C)cc2)cc1 (stereo not given),-,-,-,44
c1ccc(-c2nc(NC3CCCCC3)cc(-c3ccncc3)n2)nc1,-,-,-,36
Cc1ccc(NC(=O)CSc2ccc3ccccc3n2)c(C)c1,-,-,-,76
Nc1ccc(C(=O)OCc2nc3cc4ccccc4cc3[nH]2)cc1,-,-,-,48
N=C1c2ccccc2CN1CC(=O)c1ccc(-c2ccccc2)cc1,-,-,-,80
O=C(Nc1ccc(F)c(F)c1)C1c2ccccc2Oc2ccccc21,-,-,-,-
CCOc1cc(CN2CCN(Cc3cccc(F)c3)CC2)ccc1OC,-,-,-,-
O=C(NCc1cccs1)C(=O)NC1CC1,-,-,-,-
Cc1ccc2c(c1)C(=O)C(=O)N2CCCl,-,-,-,60
COc1ccc(CNS(=O)(=O)c2ccc(OC)c3ccccc23)cc1,-,-,-,34.3
COc1ccc(NC(=O)N(CCCN(C)C)Cc2cc3ccc(OC)cc3[nH]c2=O)cc1,-,-,-,-
Cc1cccc(C2CC(=O)Nc3cc4c(cc32)OCCO4)c1 (stereo not given),-,-,-,40
COc1ccc2ccccc2c1/C=C1/SC(=Nc2ccccc2)NC1=O,-,-,-,44
CC1CCCN(c2cc(NCCN(C)CCO)c3c4c(onc24)-c2ccccc2C3=O)C1 (stereo not given),-,61,-,39
CCOc1cc(C=C2C(=O)NC(=S)NC2=O)ccc1OCC(=O)O,-,70,-,-
Cc1ccsc1/C=N/Nc1cccc(C(=O)O)c1,-,-,-,48
Cn1c(C(=O)NCCc2ccccc2)cc2sccc21,-,-,-,41.3
O=C(/C=C/Nc1ccc(Br)cc1Cl)c1ccco1,-,-,-,94
COc1cccc(/C=N/Nc2nnc3c(n2)[nH]c2ccccc23)c1,-,-,-,-
O=C(CCSc1ccccc1)Nc1nc(-c2ccccn2)cs1,-,-,-,-
COc1ccc(-n2cc(C(=O)N3CCCCC3)c3ccccc3c2=O)cc1,-,-,-,-
CC(C)(C)C(C)(O)C#Cc1ccccc1 (stereo not given),-,-,-,83
SMILES,FBW7 act,MITF inh,GPR151 activ,TEAD-YAP block
CCOC(=O)C1=C(C)Nc2nnnn2C1c1ccccc1 (stereo not given),-,-,-,-
CN1CCN(c2ccc(-c3ccc(C(=O)NC4CC4)s3)cc2)CC1,-,-,-,52
CC(=O)Nc1ccc(Nc2nc(-c3c(C)nc4sccn34)cs2)cc1,-,-,-,48.5
COc1ccccc1N1CCN(C(=O)c2cccc(Br)c2)CC1,-,-,-,36.1
CCCc1[nH]nc2c1C(c1c(OC)cc(OC)cc1OC)C(C#N)=C(N)O2 (stereo not given),-,-,-,-
COc1ccc(OC)c(C(=O)c2oc3ccc(Cl)cc3c2NC(C)=O)c1,-,-,-,-
COc1ccc(-c2cnn3c(NCc4cccs4)ccnc23)cc1,-,-,-,-
N#Cc1c(/N=C\c2ccc(O)cc2O)sc2c1CCCC2,-,-,-,-
COC(=O)c1ccccc1NC(=O)Cn1c(-c2nonc2N)nc2ccccc21,-,-,-,54
Cc1ccc(-c2cnc3c(Nc4ccc5[nH]ccc5c4)nccn23)cc1,-,-,-,-
CC(C)N(CCNc1nc(-c2ccc(N3CCN(C)CC3)cc2)nc2c1ncn2C(C)C)C(C)C,-,-,-,39
CCOC(=O)N1CCc2c(sc(NC(=O)c3ccccc3)c2C#N)C1,-,-,-,51.0
CCOC(=O)C(=N/O)/C(C)=N/NC(=O)c1cc(OC)c(OC)c(OC)c1,-,-,-,41.0
Nc1ncnc2nc(Sc3ccc([N+](=O)[O-])cc3[N+](=O)[O-])[nH]c12,-,-,-,-
O=C(CN1C(=O)/C(=C\c2ccccc2Br)Oc2ccccc21)NC1CCCC1,-,-,-,57
